For seven compounds, potency estimated from few doses results are on record in paper PMC11062922 (Nature Chemical Biology, 2023).

What all share (set-up): species or system human, MV4-11 + K-562 + COLO205 + SK-N-BE2 + OVCAR-8
Assay [1] has as its system CAMK2B. Conditions: read-out: apparent Kd, n = 1.
Assay [2] has as its system CAMK2D. Conditions: read-out: apparent Kd, compound concentrations: 100 nM and 1000 nM (sheet 'Samples'), n = 1.
The test system of assay [3] is CAMK2G. Particulars: read-out: apparent Kd; compound concentrations: 100 nM and 1000 nM (sheet 'Samples'), CATDS: 0.16282933819825701; n = 1.
Assay [4] concerns MAPK14. Particulars: read-out: apparent Kd, n = 1.
Assay [5] relates to MAPK1. Conditions: read-out: apparent Kd, compound concentrations: 100 nM and 1000 nM (sheet 'Samples'), n = 1.
The subject of assay [6] is MTHFD1. Particulars: read-out: apparent Kd; compound concentrations: 100 nM and 1000 nM (sheet 'Samples'), CATDS: 0.112540621038884; n = 1.
The test system of assay [7] is STK16. Conditions: read-out: apparent Kd; compound concentrations: 100 nM and 1000 nM (sheet 'Samples'), CATDS: 0.103320343146107; n = 1.
Assay [8] deals with CDC42BPG. Particulars: read-out: apparent Kd; compound concentrations: 100 nM and 1000 nM (sheet 'Samples'), CATDS: 1; n = 1.
For assay [9], the system named is MAPKAPK2. Conditions: read-out: apparent Kd; compound concentrations:100 nM and 1000 nM (sheet 'Samples'); n = 1.
In assay [10] the test system is CDK10. Conditions: read-out: apparent Kd; compound concentrations: 100 nM and 1000 nM (sheet 'Samples'), CATDS: 0.15001944527595701; n = 1.
The test system of assay [11] is FN3K. Particulars: read-out: apparent Kd; compound concentrations: 100 nM and 1000 nM (sheet 'Samples'), CATDS: 0.12433120780871; n = 1.
For assay [12], the system named is ICK. Conditions: read-out: apparent Kd; compound concentrations: 100 nM and 1000 nM (sheet 'Samples'), CATDS: 0.14025095323079101; n = 1.
The test system of assay [13] is CAMKK2. Conditions: read-out: apparent Kd; compound concentrations: 100 nM and 1000 nM (sheet 'Samples'), CATDS: 0.352133758471873; n = 1.
For assay [14], the system named is EGFR. Particulars: read-out: apparent Kd; compound concentrations: 100 nM and 1000 nM (sheet 'Samples'), CATDS: 0.86194262245046105; n = 1.
Assay [15] has as its system CDC42. Particulars: read-out: apparent Kd; compound concentrations:100 nM and 1000 nM (sheet 'Samples'); n = 1.
In assay [16] the test system is CDK7. Particulars: read-out: apparent Kd; compound concentrations:100 nM and 1000 nM (sheet 'Samples'); n = 1.
Assay [17] concerns ERCC2. Particulars: read-out: apparent Kd; compound concentrations:100 nM and 1000 nM (sheet 'Samples'); n = 1.
The subject of assay [18] is FER. Particulars: read-out: apparent Kd; compound concentrations:100 nM and 1000 nM (sheet 'Samples'); n = 1.
The test system of assay [19] is GAK. Conditions: read-out: apparent Kd; compound concentrations:100 nM and 1000 nM (sheet 'Samples'); n = 1.
Assay [20] has as its system HSP90B1. Particulars: read-out: apparent Kd; compound concentrations:100 nM and 1000 nM (sheet 'Samples'); n = 1.
Assay [21] has as its system TNK2. Conditions: read-out: apparent Kd; compound concentrations:100 nM and 1000 nM (sheet 'Samples'); n = 1.
The test system of assay [22] is CDC42BPA. Particulars: read-out: apparent Kd; compound concentrations: 100 nM and 1000 nM (sheet 'Samples'), CATDS: 4.4382649306469998E-2; n = 1.
In assay [23] the test system is CDC42BPB. Particulars: read-out: apparent Kd; compound concentrations: 100 nM and 1000 nM (sheet 'Samples'), CATDS: 5.2868246392704099E-2; n = 1.
Assay [24] relates to CDC7. Conditions: read-out: apparent Kd; compound concentrations: 100 nM and 1000 nM (sheet 'Samples'), CATDS: 6.9489626335847196E-2; n = 1.
Assay [25] relates to CLK4. Conditions: read-out: apparent Kd; compound concentrations: 100 nM and 1000 nM (sheet 'Samples'), CATDS: 5.9316803085408598E-2; n = 1.
For assay [26], the system named is GSK3A. Particulars: read-out: apparent Kd; compound concentrations: 100 nM and 1000 nM (sheet 'Samples'), CATDS: 0.14981802566128199; n = 1.
Assay [27] concerns GSK3B. Conditions: read-out: apparent Kd; compound concentrations: 100 nM and 1000 nM (sheet 'Samples'), CATDS: 0.15901528532749901; n = 1.
Assay [28] has as its system LATS1. Conditions: read-out: apparent Kd; compound concentrations: 100 nM and 1000 nM (sheet 'Samples'), CATDS: 0.14331063333654301; n = 1.
Assay [29] deals with NQO1. Conditions: read-out: apparent Kd; compound concentrations: 100 nM and 1000 nM (sheet 'Samples'), CATDS: 4.4968257492060203E-2; n = 1.
The subject of assay [30] is PKN1. Particulars: read-out: apparent Kd; compound concentrations: 100 nM and 1000 nM (sheet 'Samples'), CATDS: 5.3241919532380499E-2; n = 1.
The test system of assay [31] is PKN2. Conditions: read-out: apparent Kd; compound concentrations: 100 nM and 1000 nM (sheet 'Samples'), CATDS: 0.153152330435843; n = 1.
Assay [32] has as its system PKN3. Particulars: read-out: apparent Kd; compound concentrations: 100 nM and 1000 nM (sheet 'Samples'), CATDS: 4.6811653986635102E-2; n = 1.
Assay [33] has as its system ROCK1. Conditions: read-out: apparent Kd; compound concentrations: 100 nM and 1000 nM (sheet 'Samples'), CATDS: 5.1294364781544602E-2; n = 1.
Assay [34] has as its system ROCK2. Particulars: read-out: apparent Kd; compound concentrations: 100 nM and 1000 nM (sheet 'Samples'), CATDS: 6.2443237217646497E-2; n = 1.
Assay [35] has as its system RPS6KA5. Conditions: read-out: apparent Kd; compound concentrations: 100 nM and 1000 nM (sheet 'Samples'), CATDS: 4.9211147170022597E-2; n = 1.
Assay [36] relates to RPS6KB1. Conditions: read-out: apparent Kd; compound concentrations: 100 nM and 1000 nM (sheet 'Samples'), CATDS: 0.131217569210515; n = 1.
The mark [37] stands for this setting: compound concentrations:100 nM and 1000 nM (sheet 'Samples').

Where two headings read alike, the source gives them in different places.

In the case of `N#Cc1cccc(C(=O)NC2CCN(c3ccnc(Nc4ccc(F)cc4)n3)C2)c1` (centres unmarked) [GSK1379708A], the potency estimated from few doses was 395 nM in [1] (compound concentrations: 100 nM and 1000 nM (sheet 'Samples'), CATDS: 0.21240793687588); 364 nM in assay [2] (CATDS: 0.22355141461127601); 631 nM in assay [3]; 1100 nM in [4] (compound concentrations: 100 nM and 1000 nM (sheet 'Samples'), CATDS: 0.12639229047772599); 879 nM in [5] (CATDS: 0.13886491205571); 1500 nM in assay [6]. Besides, the potency estimated from few doses in assay [7] is 1980 nM.
With `Cc1ccc(NC(=O)c2ccc(Cl)c(Cl)c2)cc1-c1ccc(C(=O)Nc2ccncc2)cc1` [GSK1398460A], the potency estimated from few doses in [8] is 1100 nM.
As to `FC(F)(F)c1ccccc1-c1cc(-c2c[nH]nc2-c2ccccn2)ccn1` [GW679396X], the values for the potency estimated from few doses in assay [1] (setting [37]), in [4] (setting [37]) and in assay [9] were 628 nM, 845 nM and 941 nM, respectively.
Take `Cn1cc(C2=C(N3CCOCC3)C(=O)NC2=O)c2ccccc21` [RO3303031-000]: the potency estimated from few doses in assay [1] (compound concentrations: 100 nM and 1000 nM (sheet 'Samples'), CATDS: 0.26217327719794398) was 327 nM; in assay [2] (CATDS: 0.25731079955705399), 336 nM; in assay [10] it was 957 nM; in assay [11], 1620 nM; in assay [12] it was 1140 nM; in [5] (CATDS: 0.154787589884953), 887 nM.
Take `CN(C)C(=O)O[C@H]1CN[C@H](C#Cc2cc3ncnc(Nc4ccc(OCc5cccc(F)c5)c(Cl)c4)c3s2)C1` [GSK182497A]: the potency estimated from few doses in [13] was 2010 nM; in assay [14] it was 175 nM.
Regarding `Cc1ccc2c(-c3ccnc(Nc4ccc(C(F)(F)F)cc4)n3)cnn2n1` [GW819776X], the potency estimated from few doses was 1650 nM in assay [15]; 1750 nM in assay [16]; 898 nM in assay [17]; 1180 nM in assay [18]; 1400 nM in [19]; 99.9 nM in assay [20]. In assay [21], the potency estimated from few doses is 1050 nM.
For `Nc1nonc1-c1nc2cnccc2n1C1CCCCC1` [SB-734117], the potency estimated from few doses was 2000 nM in assay [22]; 1000 nM in assay [23]; 446 nM in assay [24]; 693 nM in assay [25]; 91.8 nM in assay [26]; 83.3 nM in assay [27]. Moreover, the potency estimated from few doses is 98.8 nM in assay [28]; 1880 nM in assay [29]; 977 nM in assay [30]; 88.5 nM in assay [31]; 1580 nM in assay [32]; 1110 nM in assay [33]. Also, the potency estimated from few doses is 596 nM in assay [34], 1300 nM in assay [35] and 115 nM in assay [36].
